In test [1] the target is human Orphanin, Opioid Related Nociceptin Receptor 1 (ORL1), OPRL1 (gene 4987) (UniProt P41146). Nature of the test: NVS_GPCR_hORL1: NovaScreen (NVS) G Protein-Coupled Receptor Assay for human Orphanin, Opioid Related Nociceptin Receptor 1 (ORL1) (AID 2283283). The essentials:
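Filter-based radioligand displacement with receptor extracted from HEK293 cells, read 1 hour after dosing by scintillation counting. Duplicate single-point screen at 25 uM; qualifying chemicals then run in concentration-response to 50 uM, analysed relative to DMSO.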

For test [2], the target named is human Opioid Receptor Mu (Opiate Mu), OPRM1 (gene 4988) (UniProt P35372). In words: NVS_GPCR_hOpiate_mu: NovaScreen (NVS) G Protein-Coupled Receptor Assay for human Opioid Receptor Mu (Opiate Mu) (AID 2283290).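 Further: hits lower bound tracer signal versus DMSO meaning displacement of the ligand.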 The essentials: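 Radioligand displacement binding on membranes from CHO cells expressing the receptor, 2.5 h after dosing, filter-based scintillation counting; loss of signal vs DMSO baseline. Screened in duplicate at 25 uM, actives then run in concentration series.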

The test system of test [3] is 5-hydroxytryptamine receptor 2C (pig). Nature of the test: NVS_GPCR_p5HT2C: NovaScreen (NVS) G Protein-Coupled Receptor Assay for pig Serotonin, 5-Hydroxytryptamine Receptor 2C (5HT2C) (AID 2283288). A digest of the protocol:
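Pig choroid plexus membranes; radioligand competitive binding, filter-based scintillation counting, read 1 h after dosing. Primary screen in duplicate at 25 uM; actives then run as concentration series; loss of signal versus DMSO baseline.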

For test [4], the target named is rat Adrenergic, Alpha 1, Non-selective Receptor (Adra1), Adra1a (gene 29412) (UniProt P43140). In words: NVS_GPCR_rAdra1_NonSelective: NovaScreen (NVS) G Protein-Coupled Receptor Assay for rat Adrenergic, Alpha 1, Non-selective Receptor (Adra1) (AID 2283289). The essentials:
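Rat forebrain membranes; radioligand displacement read by filter-based scintillation counting 1 h after dosing. Primary screen in duplicate at 25 uM; hits (e.g. ≥30% inhibition) rerun as concentration–response to 50 uM max. Fitted versus DMSO.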

Test [5] has as its target rat Neonicotinoid receptor (NNR), Chrna7 (gene 25302) (UniProt Q05941). In words: NVS_LGIC_rNNR_BungSens: NovaScreen (NVS) Ligand-Gated Ion Channel Assay for rat Neonicotinoid receptor (NNR) (AID 2283315). The essentials: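 Radioligand displacement binding on rat cortical membranes, 2.5 h incubation, filtration and scintillation counting. Loss of specific binding fitted relative to DMSO.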

In test [6] the target is rat Adrenergic Receptor, Alpha 2 (Adra2), Non-selective Binding, Adra2a (gene 25083) (UniProt P22909). In words: NVS_GPCR_rAdra2_NonSelective: NovaScreen (NVS) G Protein-Coupled Receptor Assay for rat Adrenergic Receptor, Alpha 2 (Adra2), Non-selective Binding (AID 2283299). A digest of the protocol: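 Rat cortical membranes, radioligand competitive displacement read by filter-based scintillation counting 1.25 hours after dosing. Primary screen in duplicate at 25 uM; actives followed up in concentration series.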

The target in test [7] is human Opioid Receptor Delta 1 (Opiate D1), OPRD1 (gene 4985) (UniProt P41143). In words: NVS_GPCR_hOpiate_D1: NovaScreen (NVS) G Protein-Coupled Receptor Assay for human Opioid Receptor Delta 1 (Opiate D1) (AID 2283280). The essentials:
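Radioligand displacement on membranes from CHO cells expressing the receptor, read by filter scintillation counting 1 h after dosing. Duplicate single-point screen at 25 uM, then concentration series for actives; loss of signal versus DMSO.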

The target of a further test is Adra2b (gene 24174) (UniProt P19328). In words: NVS_GPCR_rmAdra2B: NovaScreen (NVS) G Protein-Coupled Receptor Assay for hybird cells Adrenergic, Alpha 2B Receptor (Adra2B) (AID 2283306). The essentials:
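Radioligand filter-binding assay on membrane proteins from neuroglioma/blastoma hybrid cells (rodent), 1 h after dosing; scintillation counting, loss of signal vs DMSO. Primary screen in duplicate at 25 uM, actives then run in concentration series.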

Test [8] addresses rat Serotonin, 5-Hydroxytryptamine Receptor (5HT), Non-Selective Binding, Htr1a (gene 24473) (UniProt P19327). In words: NVS_GPCR_r5HT_NonSelective: NovaScreen (NVS) G Protein-Coupled Receptor Assay for rat Serotonin, 5-Hydroxytryptamine Receptor (5HT), Non-Selective Binding (AID 2283295). A digest of the protocol: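 Radioligand displacement on rat cortical membranes, 1 h incubation, filter-based scintillation counting. Primary duplicates at 25 uM, actives retested in concentration series; loss of signal fitted against DMSO as baseline.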

Test [9] has as its system guinea pig Atrionatriuretic Peptide Receptor A (ANPA), gene 100135578. In words: NVS_GPCR_gANPA: NovaScreen (NVS) G Protein-Coupled Receptor Assay for guinea pig Atrionatriuretic Peptide Receptor A (ANPA) (AID 2283291). The essentials:
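Radioligand binding to guinea pig cerebellar membranes was measured after 1 h by filter-based scintillation counting. Chemicals were tested in duplicate at 25 uM, with hits run in concentration-response to a maximum of 50 uM. Binding loss was fitted against DMSO.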

The target in test [10] is rat Corticotropin Releasing Factor Receptor (CRF), Crhr1 (gene 58959) (UniProt P35353). Nature of the test: NVS_GPCR_rCRF: NovaScreen (NVS) G Protein-Coupled Receptor Assay for rat Corticotropin Releasing Factor Receptor (CRF) (AID 2283300). The essentials:
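Rat cortical membranes used as receptor source in a radioligand competitive displacement binding assay; scintillation read 2 h after dosing. Primary screen run in duplicate at 25 uM; loss of signal versus DMSO baseline indicates binding.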

The target of test [11] is rat Gamma-Aminobutyric Acid Type B Receptor (GABBR), Gabbr1 (gene 81657) (UniProt Q9Z0U4). In words: NVS_GPCR_rGABBR: NovaScreen (NVS) G Protein-Coupled Receptor Assay for rat Gamma-Aminobutyric Acid Type B Receptor (GABBR) (AID 2283301). The essentials:
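Radioligand displacement on rat cortical membranes, 1 h, filter-based scintillation counting. Primary screen at 25 uM in duplicate; compounds passing threshold re-tested in concentration-response up to 50 uM; loss of binding fitted against DMSO.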

Test [12] has as its target rat Opioid Receptor, Non-selective Sodium (Na+) Binding, Oprm1 (gene 25601) (UniProt P33535). Nature of the test: NVS_GPCR_rOpiate_NonSelectiveNa: NovaScreen (NVS) G Protein-Coupled Receptor Assay for rat Opioid Receptor, Non-selective Sodium (Na+) Binding (AID 2283311). A digest of the protocol:
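Rat forebrain membranes, radioligand displacement with filter scintillation counting, 1.5 h incubation. Screened in duplicate at 25 µM; hits then run in concentration-response up to 50 µM; loss of binding fitted versus DMSO.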

The target of test [13] is human Thromboxane A2 Receptor (TXA2), TBXA2R (gene 6915) (UniProt P21731). In words: NVS_GPCR_hTXA2: NovaScreen (NVS) G Protein-Coupled Receptor Assay for human Thromboxane A2 Receptor (TXA2) (AID 2283282).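 Further: actives reduce bound radioligand signal relative to DMSO baseline.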 A digest of the protocol:
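Filter scintillation counting of bound radioligand, human platelet protein, 1 h exposure. Single-concentration duplicates (25 uM) first, concentration-response follow-up for actives. Binding loss scored against DMSO baseline.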

The subject of test [14] is rat Adrenergic, Alpha 1B Receptor (Adra1B), gene 24173. Nature of the test: NVS_GPCR_rAdra1B: NovaScreen (NVS) G Protein-Coupled Receptor Assay for rat Adrenergic, Alpha 1B Receptor (Adra1B) (AID 2283297). A digest of the protocol: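 Rat liver membranes, radioligand displacement with filter-based scintillation detection, 1 h incubation. Primary screen in duplicate at 25 uM; actives retested in concentration series; activity relative to DMSO.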

Test [15] addresses rat Neurotensin Receptor (NTS), Ntsr1 (gene 366274) (UniProt P20789). In words: NVS_GPCR_rNTS: NovaScreen (NVS) G Protein-Coupled Receptor Assay for rat Neurotensin Receptor (NTS) (AID 2283308). A digest of the protocol:
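Rat forebrain membranes; radioligand binding with competitive displacement, read by filter-based scintillation counting 1 h after dosing. Primary screen in duplicate at 25 uM; actives (e.g., 30% inhibition) rerun in concentration-response up to 50 uM, loss-of-signal versus DMSO.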

For test [16], the target named is mouse Cholecystokinin, CCK2 Receptor (CCKB), Cckbr (gene 12426) (UniProt P56481). In words: NVS_GPCR_mCKKBCentral: NovaScreen (NVS) G Protein-Coupled Receptor Assay for mouse Cholecystokinin, CCK2 Receptor (CCKB) (AID 2283293). The essentials:
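Radioligand displacement binding on mouse forebrain membranes, 2 h exposure, filter-based scintillation counting. Primary screen in duplicate at 25 uM; actives (e.g. ≥30% inhibition) retested in concentration-response up to 50 uM; loss of binding signal relative to DMSO.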

In test [17] the target is human Purinergic Receptor P2Y, P2RY1 (gene 5028) (UniProt P47900). Nature of the test: NVS_GPCR_hPY2: NovaScreen (NVS) G Protein-Coupled Receptor Assay for human Purinergic Receptor P2Y (AID 2283281). The essentials: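 Cell-free radioligand binding using U937-derived protein, 1 h after dosing, filter-based scintillation counting. Screened in duplicate at 25 uM; actives rerun as concentration-response up to 50 uM; loss of signal versus DMSO.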

The next test relates to NCBI gene 24521. Nature of the test: NVS_IC_rKATPCh: NovaScreen (NVS) Ion Channel Assay for rat Potassium Channel, ATP-Sensitive (KATPCh) (AID 2283319). The essentials: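 Rat cortical membranes; radioligand binding at ATP-sensitive K channel site, filter-based scintillation counting 2 h after dosing. Single-point duplicate screen at 25 uM, hits rerun in concentration-response up to 50 uM; loss of signal versus DMSO.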

Records with an inconclusive call do not appear. Active and inactive are the calls of the source. How the source made its calls: active means hit-call score of the fitted dose curve at least 0.9, where 1 is the maximum; inconclusive means response in the unintended direction; inactive means score below 0.9.

human Opioid Receptor Mu (Opiate Mu), OPRM1 (gene 4988), sequence (P35372 whole entry, looked up): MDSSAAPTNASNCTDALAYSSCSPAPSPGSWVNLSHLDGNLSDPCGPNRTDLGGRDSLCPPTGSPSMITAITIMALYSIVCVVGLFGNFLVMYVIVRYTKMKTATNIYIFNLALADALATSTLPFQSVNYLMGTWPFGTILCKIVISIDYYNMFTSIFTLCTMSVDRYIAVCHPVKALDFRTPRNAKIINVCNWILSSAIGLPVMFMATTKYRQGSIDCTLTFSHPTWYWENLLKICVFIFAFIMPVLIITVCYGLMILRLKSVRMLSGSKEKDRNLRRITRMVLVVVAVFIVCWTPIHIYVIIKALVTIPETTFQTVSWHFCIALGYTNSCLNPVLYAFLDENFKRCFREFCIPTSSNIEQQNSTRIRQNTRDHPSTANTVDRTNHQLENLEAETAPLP
human Thromboxane A2 Receptor (TXA2), TBXA2R (gene 6915), sequence (P21731 whole entry, looked up): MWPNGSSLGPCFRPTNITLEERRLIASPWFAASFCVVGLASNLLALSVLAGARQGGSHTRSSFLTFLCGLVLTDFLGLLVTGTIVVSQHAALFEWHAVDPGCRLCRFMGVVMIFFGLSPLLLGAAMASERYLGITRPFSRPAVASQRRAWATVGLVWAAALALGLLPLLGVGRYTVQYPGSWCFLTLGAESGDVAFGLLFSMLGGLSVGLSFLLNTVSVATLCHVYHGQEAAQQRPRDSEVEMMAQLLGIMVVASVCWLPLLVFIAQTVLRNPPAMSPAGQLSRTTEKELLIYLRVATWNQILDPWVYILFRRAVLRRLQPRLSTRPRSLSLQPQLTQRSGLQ
rat Adrenergic Receptor, Alpha 2 (Adra2), Non-selective Binding, Adra2a (gene 25083), sequence (P22909 whole entry, looked up): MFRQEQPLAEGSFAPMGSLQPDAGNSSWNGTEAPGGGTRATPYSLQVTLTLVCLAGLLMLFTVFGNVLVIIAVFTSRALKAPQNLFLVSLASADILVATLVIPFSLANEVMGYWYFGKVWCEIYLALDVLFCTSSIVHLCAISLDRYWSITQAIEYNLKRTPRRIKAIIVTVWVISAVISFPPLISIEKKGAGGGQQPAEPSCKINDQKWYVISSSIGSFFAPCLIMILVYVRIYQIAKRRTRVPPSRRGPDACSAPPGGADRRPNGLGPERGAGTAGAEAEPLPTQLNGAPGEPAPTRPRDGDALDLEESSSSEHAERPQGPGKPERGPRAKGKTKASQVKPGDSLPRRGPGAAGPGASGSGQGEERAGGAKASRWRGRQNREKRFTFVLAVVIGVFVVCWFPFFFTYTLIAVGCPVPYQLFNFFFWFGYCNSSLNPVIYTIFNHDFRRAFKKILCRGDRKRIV
rat Neonicotinoid receptor (NNR), Chrna7 (gene 25302), sequence (Q05941 whole entry, looked up): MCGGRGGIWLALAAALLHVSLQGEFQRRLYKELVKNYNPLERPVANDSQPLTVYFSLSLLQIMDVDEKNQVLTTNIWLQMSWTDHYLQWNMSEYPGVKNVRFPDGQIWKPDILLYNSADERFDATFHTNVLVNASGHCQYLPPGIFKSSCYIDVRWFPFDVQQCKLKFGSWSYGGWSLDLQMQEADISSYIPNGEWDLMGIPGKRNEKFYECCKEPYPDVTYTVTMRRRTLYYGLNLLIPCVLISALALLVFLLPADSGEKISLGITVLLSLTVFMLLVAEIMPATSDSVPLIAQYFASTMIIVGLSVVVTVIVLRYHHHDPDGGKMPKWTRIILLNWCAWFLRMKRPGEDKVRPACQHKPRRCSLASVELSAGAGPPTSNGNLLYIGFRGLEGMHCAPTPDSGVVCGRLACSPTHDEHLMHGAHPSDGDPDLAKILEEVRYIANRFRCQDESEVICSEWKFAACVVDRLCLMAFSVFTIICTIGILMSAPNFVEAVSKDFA
human Opioid Receptor Delta 1 (Opiate D1), OPRD1 (gene 4985), sequence (P41143 whole entry, looked up): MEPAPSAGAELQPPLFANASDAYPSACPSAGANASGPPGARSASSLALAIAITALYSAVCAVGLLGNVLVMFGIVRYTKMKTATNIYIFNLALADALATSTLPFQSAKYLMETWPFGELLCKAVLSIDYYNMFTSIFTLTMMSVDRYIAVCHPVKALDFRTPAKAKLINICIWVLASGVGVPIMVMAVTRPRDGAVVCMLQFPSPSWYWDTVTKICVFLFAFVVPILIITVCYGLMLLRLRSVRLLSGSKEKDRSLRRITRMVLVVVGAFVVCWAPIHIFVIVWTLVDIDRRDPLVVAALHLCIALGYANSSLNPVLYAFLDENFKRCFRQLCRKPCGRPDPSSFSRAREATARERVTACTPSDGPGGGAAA
rat Neurotensin Receptor (NTS), Ntsr1 (gene 366274), sequence (P20789 whole entry, looked up): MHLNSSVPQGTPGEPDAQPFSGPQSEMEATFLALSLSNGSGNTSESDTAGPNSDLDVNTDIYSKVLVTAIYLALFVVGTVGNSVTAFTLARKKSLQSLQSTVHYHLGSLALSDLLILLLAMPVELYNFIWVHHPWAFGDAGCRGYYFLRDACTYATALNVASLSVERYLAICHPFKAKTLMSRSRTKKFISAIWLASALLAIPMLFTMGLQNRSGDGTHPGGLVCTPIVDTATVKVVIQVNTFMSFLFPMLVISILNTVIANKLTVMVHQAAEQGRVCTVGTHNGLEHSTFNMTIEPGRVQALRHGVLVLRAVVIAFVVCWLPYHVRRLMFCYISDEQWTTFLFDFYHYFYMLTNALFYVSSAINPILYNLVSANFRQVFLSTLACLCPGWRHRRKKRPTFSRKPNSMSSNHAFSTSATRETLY
Adra2b (gene 24174), sequence (P19328 whole entry, looked up): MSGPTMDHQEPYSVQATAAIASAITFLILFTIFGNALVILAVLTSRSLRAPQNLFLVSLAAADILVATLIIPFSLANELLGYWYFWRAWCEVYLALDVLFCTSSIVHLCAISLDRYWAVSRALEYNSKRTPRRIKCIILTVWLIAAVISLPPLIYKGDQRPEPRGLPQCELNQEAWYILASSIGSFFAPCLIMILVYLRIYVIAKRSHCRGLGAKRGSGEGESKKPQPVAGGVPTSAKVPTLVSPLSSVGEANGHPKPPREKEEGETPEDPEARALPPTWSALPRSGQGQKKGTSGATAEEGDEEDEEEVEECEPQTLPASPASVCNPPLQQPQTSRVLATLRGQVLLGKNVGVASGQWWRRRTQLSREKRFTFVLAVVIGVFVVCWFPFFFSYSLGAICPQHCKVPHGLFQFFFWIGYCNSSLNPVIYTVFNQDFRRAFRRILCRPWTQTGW
rat Gamma-Aminobutyric Acid Type B Receptor (GABBR), Gabbr1 (gene 81657), sequence (Q9Z0U4 whole entry, looked up): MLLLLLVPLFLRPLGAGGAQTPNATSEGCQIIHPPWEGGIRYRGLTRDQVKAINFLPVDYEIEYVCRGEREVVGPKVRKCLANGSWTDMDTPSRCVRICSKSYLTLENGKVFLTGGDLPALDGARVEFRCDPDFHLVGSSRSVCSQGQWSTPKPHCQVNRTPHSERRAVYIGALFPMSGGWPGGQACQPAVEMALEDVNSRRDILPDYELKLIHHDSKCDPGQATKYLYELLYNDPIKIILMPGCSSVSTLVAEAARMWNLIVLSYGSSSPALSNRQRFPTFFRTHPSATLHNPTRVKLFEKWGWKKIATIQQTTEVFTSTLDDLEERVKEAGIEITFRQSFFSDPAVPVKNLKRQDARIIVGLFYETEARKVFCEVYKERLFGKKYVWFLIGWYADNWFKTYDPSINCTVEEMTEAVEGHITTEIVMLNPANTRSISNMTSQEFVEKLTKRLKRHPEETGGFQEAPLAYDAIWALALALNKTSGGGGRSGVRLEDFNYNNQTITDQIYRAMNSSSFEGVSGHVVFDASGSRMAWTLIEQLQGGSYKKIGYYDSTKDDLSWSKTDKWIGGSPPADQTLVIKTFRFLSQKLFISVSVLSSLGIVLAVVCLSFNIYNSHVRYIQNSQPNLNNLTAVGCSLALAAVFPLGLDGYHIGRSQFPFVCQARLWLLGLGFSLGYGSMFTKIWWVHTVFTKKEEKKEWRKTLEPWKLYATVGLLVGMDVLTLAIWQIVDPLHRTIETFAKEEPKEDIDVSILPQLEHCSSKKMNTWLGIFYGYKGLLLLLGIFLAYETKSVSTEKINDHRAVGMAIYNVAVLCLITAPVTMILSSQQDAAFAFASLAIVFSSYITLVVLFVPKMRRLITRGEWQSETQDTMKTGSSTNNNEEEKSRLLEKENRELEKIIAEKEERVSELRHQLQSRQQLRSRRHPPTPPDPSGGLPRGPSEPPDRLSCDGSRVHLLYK
human Purinergic Receptor P2Y, P2RY1 (gene 5028), sequence (P47900 whole entry, looked up): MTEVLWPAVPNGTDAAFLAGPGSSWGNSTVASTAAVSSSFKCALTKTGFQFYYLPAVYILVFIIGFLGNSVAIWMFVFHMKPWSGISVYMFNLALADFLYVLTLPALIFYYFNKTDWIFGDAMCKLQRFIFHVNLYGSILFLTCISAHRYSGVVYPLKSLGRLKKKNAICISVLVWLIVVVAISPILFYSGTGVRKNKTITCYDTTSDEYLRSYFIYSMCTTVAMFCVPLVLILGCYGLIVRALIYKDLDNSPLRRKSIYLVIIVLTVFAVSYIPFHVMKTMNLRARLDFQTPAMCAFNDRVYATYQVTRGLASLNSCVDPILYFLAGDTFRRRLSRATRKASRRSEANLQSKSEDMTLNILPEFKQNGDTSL
rat Opioid Receptor, Non-selective Sodium (Na+) Binding, Oprm1 (gene 25601), sequence (P33535 whole entry, looked up): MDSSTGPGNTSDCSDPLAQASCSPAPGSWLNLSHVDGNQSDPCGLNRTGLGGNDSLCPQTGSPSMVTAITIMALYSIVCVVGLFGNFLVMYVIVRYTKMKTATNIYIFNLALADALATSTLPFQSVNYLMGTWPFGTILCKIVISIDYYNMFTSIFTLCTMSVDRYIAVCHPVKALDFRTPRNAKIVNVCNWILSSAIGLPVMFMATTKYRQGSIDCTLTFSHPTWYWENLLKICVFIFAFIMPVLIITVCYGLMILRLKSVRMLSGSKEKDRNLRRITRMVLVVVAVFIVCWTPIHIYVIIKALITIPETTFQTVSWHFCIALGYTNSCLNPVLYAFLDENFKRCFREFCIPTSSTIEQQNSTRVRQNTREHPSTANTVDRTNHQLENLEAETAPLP

The AC50 is the concentration giving half of the maximal activity seen. As to `CC1(C)CN=C(NN=C(/C=C/c2ccc(C(F)(F)F)cc2)/C=C/c2ccc(C(F)(F)F)cc2)NC1`, the AC50 in test [1] was 37.2 µM (active); in [2], 6.5 µM (active).

Regarding `c1ccc2c(c1)Nc1ccccc1S2`, the outcome in [3] and in [4] was inactive.

Consider `Cc1cc(C)c(C(=O)P(=O)(c2ccccc2)c2ccccc2)c(C)c1`, for which the outcome in test [5] was inactive.

With `CC(C)Nc1ccc(Nc2ccccc2)cc1`, in [6], the half-maximal activity concentration (AC50) is 25 µM (active).

With `O=C(O)C1C(C(=O)O)C2(Cl)C(Cl)=C(Cl)C1(Cl)C2(Cl)Cl` (stereo unspecified), in [7], the compound was called inactive.

Consider `O=P(Oc1ccccc1)(Oc1ccccc1)Oc1ccccc1`, for which, in the test with Adra2b (gene 24174), the result was inactive.

`Cc1ccc([N+](=O)[O-])cc1C`: in test [8], the compound was called inactive.

For the compound `O=[N+]([O-])c1ccccc1`, the compound was called inactive in [9].

Turning to `CC(Cc1ccc(OCC(=O)O)cc1)NCC(O)c1csc(C(F)(F)F)n1` (stereo unspecified), the compound was called inactive in test [9], in test [10] and in test [11].

For the compound `CCCCC(CC)COP(=O)(Oc1ccccc1)Oc1ccccc1` (stereo unspecified), in test [6], the outcome was inactive.

As for `Nc1cc2c3c(c1)C(c1ccccc1)=N[C@@H](NC(=O)c1cccnc1)C(=O)N3CC2`, the outcome in test [12] and in test [5] was inactive.

As for `N#Cc1ccc(O)cc1`, the call in [13] was inactive.

As for `CCCCN(CCCC)SN(C)C(=O)Oc1cccc2c1OC(C)(C)C2`, the compound was called inactive in test [7], in [2], in test [14] and in [15].

Regarding `CCC(C)(C)c1ccc(O)cc1`, the AC50 in [2] was 6.43 µM (active). In addition, the result in [16] was inactive.

Turning to `CC(=O)c1ccc(-c2ccccc2)cc1`, the outcome in test [13] was inactive.

For the compound `O=c1ssc(Cl)c1Cl`, in test [17], the compound was classed as inactive. For the same compound, the half-maximal activity concentration (AC50) in test [2] is 0.885 µM (active).

For the compound `Cc1ccc2c(c1N)C(=O)c1ccccc1C2=O`, the compound was called inactive in [13].

On to `OCC1CO1` (stereo unspecified), for which the outcome (in [2]; in the test with NCBI gene 24521) was inactive.

With `CCOP(=S)(OCC)SCS(=O)(=O)CC`, the compound was called inactive in [2].

With `C/C(=N\NC(=O)Nc1cc(F)cc(F)c1)c1ncccc1C(=O)O`, the compound was classed as inactive in [13].
